Source: PubChem BioAssay (National Center for Advancing Translational Sciences (NCATS))
This is a sample that favours compounds with a hit; in the whole collection about 3% have one here.
DRD3 antagonist: antagonists of human D3 dopamine receptor | 360,000 tested, 2.5% active | D3R cells, DiscoveRx beta-arrestin luminescence, antagonist mode; active compounds read low | AID 652054 | P35462 | max response, negative = inhibition, %; in the data active = max response below about -50%; inconclusive = no clear call, values can overlap the other calls
Target sequence (P35462 whole entry, looked up): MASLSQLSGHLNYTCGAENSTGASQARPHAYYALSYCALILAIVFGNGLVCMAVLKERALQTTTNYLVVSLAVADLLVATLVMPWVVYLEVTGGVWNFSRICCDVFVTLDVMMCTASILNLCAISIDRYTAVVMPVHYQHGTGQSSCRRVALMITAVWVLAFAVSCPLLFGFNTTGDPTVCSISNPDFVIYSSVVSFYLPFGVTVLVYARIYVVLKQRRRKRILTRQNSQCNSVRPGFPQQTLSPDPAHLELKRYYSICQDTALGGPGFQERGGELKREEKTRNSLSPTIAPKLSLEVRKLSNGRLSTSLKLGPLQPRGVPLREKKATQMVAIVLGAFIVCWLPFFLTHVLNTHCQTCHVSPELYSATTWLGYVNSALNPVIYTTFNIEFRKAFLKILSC
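Cells plated overnight at 1500 cells/well, then exposed to library compounds with dopamine controls for 90 minutes at 37 degrees C. DiscoveRx reagent added for 30–60 minutes at room temperature; luminescence read, quantitative HTS format.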
GRP78 ERSR act: inducers of ER stress response in human glioma cells | Potency, µM, most hits filed as activators | U87-MG GRP78 promoter luciferase reporter, 16 h | 420,000 tested, 0.02% active; also: series mostly up to about 76 µM; nearly all actives have a fitted effect of over 35% in size
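Stably transfected U87-MG glioma cells carrying a GRP78-based luciferase sensor; 16 h compound incubation. Luminescence end-point read 10 min after Bright-Glo addition at room temperature.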
Nrf2 activator: activators of Nrf2 (ARE) signaling; AREc32 ARE-luciferase reporter (MCF7-derived line), luminescence, 24 h; Potency, µM (titrated, usually from 46.1 µM), actives largely listed as activators; 410,000 tested, 0.31% active; AID 624171; also: nearly all actives have a fitted effect of over 65% in size
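Each well held 1000 AREc32 cells, which were incubated with compound for 24 hr at 37 deg C after overnight attachment, and ARE reporter activity was quantified by firefly luciferase luminescence.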
D3 ag: activates the human D3 dopamine receptor | D3R DiscoveRx beta-arrestin cells, luminescence, 90 min | max activation, % | 410,000 tested, 0.58% active; in the data active = max activation above about 30%
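Agonist mode: compounds and dopamine controls were applied to plated cells for 90 min at 37 degrees C after an overnight attachment at 1500 cells/well. Luminescent read-out followed 30 - 60 minutes at room temperature with DiscoveRx detection reagent.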
Large screens that a line does not name were inactive; ! = not confirmed by another sample. Unless noted, calls follow the shape of the dose curve; as a rule, active = well fitted curve in the direction sought with a large enough effect; inconclusive = small, poorly fitted or top-dose-only effect, or another doubt; inactive = no such curve, though single readings can be large; an effect the other way counts as inactive or inconclusive.

CCCNc1nc(Nc2ccc([N+](=O)[O-])cc2)nc(N2CCOCC2)n1	none (no result: DRD3 antagonist, Nrf2 activator, D3 ag)
CN(CCO)C(=O)c1cn(C2CCCN(Cc3ccc(C(F)(F)F)cc3)C2)nn1 (centres undefined)	none (no result: DRD3 antagonist, Nrf2 activator, D3 ag)
CCC1CCCCN1S(=O)(=O)c1ccc(C(=O)Nc2nnc(-c3cccs3)o2)cc1 (centres undefined)	DRD3 antagonist -75
CC(C)NCCOCCSc1ccc(Cl)cc1	DRD3 antagonist -84
O=C(NCC1Cc2cccc(-c3ncccn3)c2O1)C1CCCO1 (centres undefined)	none (no result: DRD3 antagonist, Nrf2 activator, D3 ag)
COC(=O)Cc1ccc(OC2(C)CCN(Cc3ccccc3)C2)cc1 (centres undefined)	DRD3 antagonist -89
C(=C\c1cnc2ccccc2n1)/c1ccc2c(c1)OCO2	none (no result: DRD3 antagonist, Nrf2 activator, D3 ag)
O=C(Cn1ncc(N2CCOCC2)c(Cl)c1=O)c1ccc(Cl)cc1	none
O=C(c1ccc(N2CCC(NCCCn3ncc4ccccc43)CC2)cc1)N1CCc2ccccc2C1	none (no result: DRD3 antagonist, Nrf2 activator, D3 ag)
CC1(Cc2ccc(OC(F)(F)F)cc2)C(=O)Nc2ccc(OC(F)(F)F)cc21 (centres undefined)	none
CSc1nnc(CNC(=O)/C=C/c2ccccc2Cl)n1-c1ccc(F)cc1	none (no result: DRD3 antagonist, Nrf2 activator, D3 ag)
CC(NCC1COc2ccccc2O1)C1COc2ccccc2O1 (centres undefined)	DRD3 antagonist -63
C/C(=N\O)c1ccc(OCC(=O)N2CCCCC2)cc1	none (no result: DRD3 antagonist, Nrf2 activator)
O=c1nc(-c2ccccc2)c2cc(Br)ccc2[nH]1	none
CCCCCCC[n+]1c(/C=C/c2ccc(N(C)C)cc2)sc2ccccc21	none (no result: DRD3 antagonist, Nrf2 activator, D3 ag)
O=c1[nH]c(/C(Cl)=C/c2c(F)cccc2Cl)nc2cc(Cl)ccc12	none
Cc1ccccc1Cn1c(=O)n(Cc2ccc(Cl)cc2)c(=O)c2cccnc21	none (no result: DRD3 antagonist)
CN(Cc1ccccc1)c1nc(-c2ccc([N+](=O)[O-])cc2)nc2ccccc12	DRD3 antagonist -54
COc1ccc(-c2c(-c3ccccc3OC)sc3ccccc23)cc1C=O	DRD3 antagonist -60, Nrf2 activator inconclusive
COc1ccc2[nH]cc(C(O)CN3CCN(c4ccccc4F)CC3)c2c1 (centres undefined)	DRD3 antagonist -63
CCc1ccc(-c2cc(C)no2)cc1S(=O)(=O)Nc1cc(C)on1	DRD3 antagonist -75.4
COc1cc(OC)c(NC(=S)Nc2cccc(C(C)=O)c2)cc1Cl	DRD3 antagonist -59.7
COc1ccccc1N1CCN(CC(O)COc2c(OC)cccc2OC)CC1 (centres undefined)	DRD3 antagonist -99
COc1ccc(OC)c(NC2=NC3(CCCC3)N=C(N)N2)c1	DRD3 antagonist -58
Cc1ccc(C2=NO[C@@](CC(=O)O)(C(=O)Nc3ccc4c(c3)OCCO4)C2)cc1	D3 ag 95
COc1ccc(/C=C/C(=O)c2ccc(Cl)s2)cc1O	DRD3 antagonist -72, Nrf2 activator inconclusive
COc1cccc(OC)c1OCC(O)CN1CCN(c2ccccc2)CC1 (centres undefined)	none
COc1ccc(C(=O)NCCc2nnc3n2CCN(CC2CC=CCC2)CC3)cc1 (centres undefined)	none (no result: DRD3 antagonist, Nrf2 activator, D3 ag)
O=C(CCc1nnc(-c2ccc(-c3ccccc3)cc2)o1)N1CCCCC1	D3 ag 32
CCCN(C(=O)Cc1coc2cc(OC)ccc12)C1CCS(=O)(=O)C1 (centres undefined)	DRD3 antagonist -52
O=C(CN1CCc2ccccc2C1)Nc1ccccc1N1CCCCCC1	DRD3 antagonist -54
COc1ccc(CN(C)CC(=O)Nc2sc3c(c2C#N)CCC3)cc1OC	D3 ag 37
Cn1c(=O)oc2cc(S(=O)(=O)NC(Cc3ccccc3)C(=O)Nc3ccc(F)c(Cl)c3)ccc21 (centres undefined)	none (no result: DRD3 antagonist)
O=C1C=C(c2c(O)ccc3ccccc23)c2ccccc2C1=O	DRD3 antagonist -62
Fc1cc(F)cc(-c2c(-c3ccccc3)ncc3ccc(F)cc23)c1	none
O=[N+]([O-])c1ccccc1N/N=C\c1ccccc1Cl	Nrf2 activator 10µM
Cc1csc2c(=O)sc(NC(=O)c3cccs3)nc12	Nrf2 activator 3.5µM
CNCCCOc1ccc(Cl)cc1C(C)(C)C	DRD3 antagonist inconclusive
O=C(CN1CCCCCC1)Nc1ccc(Br)cc1	DRD3 antagonist -114
O=c1cc(-c2ccc(O)cc2)oc2cc(O)c(C3OC(CO)C(O)C(O)C3O)c(O)c12 (centres undefined)	DRD3 antagonist -64
CCc1nc(SCC(=O)N2CCN(c3ccccc3)CC2)c2oc3ccccc3c2n1	D3 ag 48
CCN(CC)c1ccc(/C=C/c2sc3ccccc3[n+]2CCCCI)cc1	none (no result: DRD3 antagonist, Nrf2 activator, D3 ag)
O=C(Nc1ccc(CN2CCCCC2)cc1)Nc1ccccc1Cl	DRD3 antagonist -52
CCC(C)NCCOCCOc1ccc(C)cc1OC (centres undefined)	none
COc1ccc(-c2n(CC(=O)OC3CC(C)CCC3C(C)C)c3ccccc3[n+]2C)cc1 (centres undefined)	DRD3 antagonist -86
CCn1c(CC(=O)Nc2ccc(Cl)c(Cl)c2)nnc1SCc1ccc(C)cc1	DRD3 antagonist -93.0
Fc1ccc(CN2CCN(C(c3ccccc3)c3ccccc3)CC2)cc1	DRD3 antagonist -82.4
CCOC(=O)C1=C(CC)OC(N)=C(C#N)C1c1cccs1 (centres undefined)	none
COC(=O)C1=CN(C(C)C)C=C(C(=O)OC)C1c1cc2c(cc1Br)OCO2	D3 ag 33
C=CCN(CC=C)Cc1c(O)ccc2c1oc(=O)c1ccccc12	DRD3 antagonist -62
CCc1sc(Nc2cccc(Cl)c2)nc1-c1cc2cccc(OC)c2oc1=O	none (no result: DRD3 antagonist)
O=C(CCN1C(=O)c2cccc3cccc(c23)C1=O)NCc1ccco1	Nrf2 activator inconclusive, D3 ag 34
COc1ccccc1-c1cc(C(=O)NC(C)C)no1	none
C#CCCCO/N=C1/C[C@@H](O)[C@@H](O)[C@@H]2[C@@H]3C(=O)N([C@@H](C)c4ccccc4)C(=O)[C@H]3CC[C@@H]12	none (no result: DRD3 antagonist, Nrf2 activator, D3 ag)
Cc1ccc(NC(=O)NCCN2CCN(c3ccccc3)CC2)cc1Cl	DRD3 antagonist -71
CCOC(=O)C1(CCOc2ccccc2)CCN(Cc2ccc(O)c(OC)c2)CC1	DRD3 antagonist inconclusive
Cc1cnc(-n2ncc(C(=O)NCc3ccccn3)c2C2CC2)nc1-c1cccs1	none (no result: DRD3 antagonist, Nrf2 activator, D3 ag)
COc1ccccc1-c1nnc2sc(COc3ccc(Cl)cc3)nn12	DRD3 antagonist -52
c1ccc(C2(Cn3ccc4ccccc43)OCCO2)cc1	D3 ag 71
COC(=O)CCS(=O)(=O)c1nc(-c2ccccc2)cc(C(F)(F)F)n1	DRD3 antagonist -78, Nrf2 activator inconclusive
CN(C)c1ccc(/C=C/c2ccc3ncccc3c2)cc1	none (no result: DRD3 antagonist, Nrf2 activator, D3 ag)
COc1cc(NC(=O)C2CCN(S(=O)(=O)c3ccc4c(c3)CCCC(=O)N4)CC2)cc(OC)c1	none (no result: DRD3 antagonist)
Cc1ccc(Cl)cc1N1CCN(C(=O)Cn2ncc3c([nH]c4ccccc43)c2=O)CC1	none (no result: DRD3 antagonist)
